Assay results reported in PubChem BioAssay (EPA / NIEHS).
The source made the active and inactive calls. Rule for the calls: active = hit-call score of the fitted dose curve at least 0.9, where 1 is the maximum; inactive = score below 0.9.

Tests used:
Settings in all cases: mRNA level, 48 h; actives raise or lower the signal
[1] = read-out: Intercellular Adhesion Molecule 1 (ICAM1), ICAM1 (gene 3383); assay: LTEA_HepaRG_ICAM1: Life Technologies and Expression Analysis (LTEA) Assay for Intercellular Adhesion Molecule 1 (ICAM1) using HepaRG (AID 2283507)
How it was run: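 ICAM1 transcript levels measured by qRT-PCR, normalized to three housekeeping genes (ACTB, GAPDH, POLR2A), after 48 h chemical exposure of HepaRG cells. Duplicate eight-point half-log series from 100 uM in 0.5% DMSO; gain or loss fitted against vehicle.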

[2] = read-out: Insulin-like growth factor-binding protein 1 (IGFBP1), IGFBP1 (gene 3484); assay: LTEA_HepaRG_IGFBP1: Life Technologies and Expression Analysis (LTEA) Assay for Insulin-like growth factor-binding protein 1 (IGFBP1) using HepaRG (AID 2283508)
How it was run: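 Read-out is qRT-PCR transcript level normalized to three housekeeping genes, fitted in both directions against 0.5% DMSO. Differentiated HepaRG cells received eight half-log concentrations (top 100 uM) in duplicate for 48 h in serum-free induction medium.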

[3] = read-out: Interleukin 6 (IL6), IL6 (gene 3569); assay: LTEA_HepaRG_IL6: Life Technologies and Expression Analysis (LTEA) Assay for Interleukin 6 (IL6) using HepaRG (AID 2283509)
How it was run: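 Changes in IL6 mRNA, up or down relative to 0.5% DMSO controls, were derived from concentration-response curves in human HepaRG cells treated for 48 h at up to 100 uM, with ACTB, GAPDH and POLR2A as normalizers.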

[4] = read-out: Interleukin 6 Receptor (IL6R), IL6R (gene 3570); assay: LTEA_HepaRG_IL6R: Life Technologies and Expression Analysis (LTEA) Assay for Interleukin 6 Receptor (IL6R) using HepaRG (AID 2283510);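 for AC50: differentiated human HepaRG liver cells in serum-free induction medium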
How it was run: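 HepaRG, 48 h exposure, 8-pt half-log series, top 100 uM, 0.5% DMSO vehicle, duplicates. Read-out: TaqMan qRT-PCR of IL6R transcript, housekeeping-gene normalized. Gain or loss fitted relative to DMSO baseline.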

[5] = read-out: Potassium channel subfamily K member 1 (KCNK1), KCNK1 (gene 3775); assay: LTEA_HepaRG_KCNK1: Life Technologies and Expression Analysis (LTEA) Assay for Potassium channel subfamily K member 1 (KCNK1) using HepaRG (AID 2283511)
How it was run: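 Human HepaRG cultures receive test chemicals for 48 h in 0.5% DMSO, top concentration 100 uM with half-log dilutions. Induction or suppression of KCNK1 mRNA relative to DMSO is derived by bidirectional fitting of qRT-PCR data.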

[6] = read-out: Keratin 19 (KRT19), KRT19 (gene 3880); assay: LTEA_HepaRG_KRT19: Life Technologies and Expression Analysis (LTEA) Assay for Keratin 19 (KRT19) using HepaRG (AID 2283512)
How it was run: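 KRT19 transcript measured by TaqMan qRT-PCR, referenced to three housekeeping genes, after HepaRG cells received test chemicals for 48 h. Eight half-log concentrations, top 100 uM, 0.5% DMSO vehicle; increases and decreases both fitted.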

[7] = read-out: JUN Transcription Factor, JUN (gene 3725); assay: LTEA_HepaRG_JUN: Life Technologies and Expression Analysis (LTEA) Assay for JUN Transcription Factor using HepaRG (AID 2283513)
How it was run: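 HepaRG, 48 h exposure, 8-pt half-log series top 100 uM, 0.5% DMSO, duplicate. JUN mRNA by qRT-PCR (Fluidigm), housekeeping-normalized (ACTB/GAPDH/POLR2A); bidirectional curve fit vs DMSO baseline.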

[8] = read-out: Lipase C (LIPC), LIPC (gene 3990); assay: LTEA_HepaRG_LIPC: Life Technologies and Expression Analysis (LTEA) Assay for Lipase C (LIPC) using HepaRG (AID 2283514)
How it was run: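 In this multiplexed gene-expression screen, human HepaRG cultures received test chemicals for 48 h across eight concentrations with 100 uM highest, in duplicate. Values reflect LIPC mRNA induction or suppression versus DMSO vehicle, from normalized qRT-PCR.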

[9] = read-out: Lipoprotein lipase (LPL), LPL (gene 4023); assay: LTEA_HepaRG_LPL: Life Technologies and Expression Analysis (LTEA) Assay for Lipoprotein lipase (LPL) using HepaRG (AID 2283515)
How it was run: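 Concentration-response testing used half-log steps from 100 uM in 0.5% DMSO on human HepaRG cells, 48 h, duplicate wells. Phenobarbital 1 mM served as induction control; LPL mRNA was normalized to ACTB, GAPDH, POLR2A.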

[10] = read-out: MicroRNA 122 (MIR122), gene 406906; assay: LTEA_HepaRG_MIR122: Life Technologies and Expression Analysis (LTEA) Assay for MicroRNA 122 (MIR122) using HepaRG (AID 2283516); note: the transcript read is the microRNA miR-122
How it was run: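 qRT-PCR read-out (TaqMan, Fluidigm array), normalized to three housekeeping genes; HepaRG cells dosed 48 h at 8 concentrations up to 100 uM in 0.5% DMSO, duplicate; gain or loss fitted against DMSO baseline.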

[11] = read-out: matrix metalloproteinase-10 (MMP10), MMP10 (gene 4319); assay: LTEA_HepaRG_MMP10: Life Technologies and Expression Analysis (LTEA) Assay for matrix metalloproteinase-10 (MMP10) using HepaRG (AID 2283517)
How it was run: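 In differentiated HepaRG cultures kept in 0.5% DMSO, test chemicals act for 48 h over an eight-point range with a top dose of 100 uM. Expression is then quantified by TaqMan RT-PCR against ACTB, GAPDH and POLR2A.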

MYC, MYC (gene 4609) = assay: LTEA_HepaRG_MYC: Life Technologies and Expression Analysis (LTEA) Assay for MYC using HepaRG (AID 2283518)
How it was run: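 MYC transcript changes, up or down relative to 0.5% DMSO, from TaqMan qRT-PCR normalized to three housekeeping genes. Human HepaRG cultures received chemicals for 48 h at eight half-log concentrations up to 100 uM, in duplicate.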

[12] = read-out: matrix metalloproteinase-3 (MMP3), MMP3 (gene 4314); assay: LTEA_HepaRG_MMP3: Life Technologies and Expression Analysis (LTEA) Assay for matrix metalloproteinase-3 (MMP3) using HepaRG (AID 2283519)
How it was run: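 Human liver HepaRG cultures received chemicals (top concentration 100 uM, 0.5% DMSO) for 48 h in duplicate. MMP3 mRNA induction or loss was then assessed via TaqMan qRT-PCR with housekeeping-gene normalisation.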

[13] = read-out: Paternally Expressed 10 (PEG10), PEG10 (gene 23089); assay: LTEA_HepaRG_PEG10: Life Technologies and Expression Analysis (LTEA) Assay for Paternally Expressed 10 (PEG10) using HepaRG (AID 2283520);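 for AC50: PEG10 transcript by qRT-PCR normalised to ACTB GAPDH and POLR2A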
How it was run: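 qRT-PCR read-out: PEG10 mRNA normalised to three housekeeping genes, fitted bidirectionally against 0.5% DMSO vehicle. HepaRG cells received test chemicals for 48 h in serum-free induction medium, 8 points, top 100 uM, half-log steps.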

[14] = read-out: Nuclear factor NF-kappa-B p105 subunit (Homo sapiens) (UniProt P19838); assay: LTEA_HepaRG_NFKB1: Life Technologies and Expression Analysis (LTEA) Assay for Nuclear Factor Kappa B Subunit 1 (NFKB1) using HepaRG (AID 2283521);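 note: differentiated human HepaRG liver cells in serum-free induction medium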
How it was run: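 NFKB1 transcript was measured by TaqMan qRT-PCR on Fluidigm arrays, normalised to three housekeeping genes and fitted in both directions against 0.5% DMSO. HepaRG cells were dosed in duplicate for 48 h in serum-free induction medium, eight half-log steps from 100 uM.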

[15] = read-out: Protein phosphatase 2A (PPP2R4), PTPA (gene 5524); assay: LTEA_HepaRG_PPP2R4: Life Technologies and Expression Analysis (LTEA) Assay for Protein phosphatase 2A (PPP2R4) using HepaRG (AID 2283522)
How it was run: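 HepaRG, 48 h exposure, 8-pt half-log series from 100 uM, 0.5% DMSO vehicle, duplicates. Readout: PPP2R4 mRNA, Fluidigm qRT-PCR, housekeeping-normalized. Bidirectional curve fit vs DMSO baseline.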

[16] = read-out: Phosphatase and tensin (PTEN), PTEN (gene 5728); assay: LTEA_HepaRG_PTEN: Life Technologies and Expression Analysis (LTEA) Assay for Phosphatase and tensin (PTEN) using HepaRG (AID 2283523)
How it was run: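 Expression of PTEN is quantified in the human liver line HepaRG following two days of dosing (top concentration 100 uM, half-log dilutions, 0.5% DMSO). Values derive from bidirectional curve fitting relative to DMSO controls.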

[17] = read-out: solute carrier (SLC22A1), SLC22A1 (gene 6580); assay: LTEA_HepaRG_SLC22A1: Life Technologies and Expression Analysis (LTEA) Assay for solute carrier (SLC22A1) using HepaRG (AID 2283524);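 for AC50: differentiated human HepaRG liver cells in serum-free induction medium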
How it was run: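 Transcript induction or suppression of SLC22A1 in human HepaRG cultures is scored after 48 h chemical treatment, with DMSO (0.5%) as baseline for bidirectional fitting. Concentrations span eight half-log points topping at 100 uM.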

[18] = read-out: Pyruvate Dehydrogenase Kinase 4 (PDK4), PDK4 (gene 5166); assay: LTEA_HepaRG_PDK4: Life Technologies and Expression Analysis (LTEA) Assay for Pyruvate Dehydrogenase Kinase 4 (PDK4) using HepaRG (AID 2283525)
How it was run: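 Eight-point, half-log concentration series (max 100 uM, 0.5% DMSO) applied to differentiated HepaRG cells for 48 h in duplicate. Endpoint: PDK4 mRNA induction or repression by qRT-PCR against DMSO baseline.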

[19] = read-out: NAD(P)H dehydrogenase [quinone] 1 (NQO1), NQO1 (gene 1728); assay: LTEA_HepaRG_NQO1: Life Technologies and Expression Analysis (LTEA) Assay for NAD(P)H dehydrogenase [quinone] 1 (NQO1) using HepaRG (AID 2283526)
How it was run: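 qRT-PCR read-out (Fluidigm TaqMan), normalized to three housekeeping genes, after 48 h chemical exposure of HepaRG cells. Concentrations: eight points, top 100 uM, half-log steps, 0.5% DMSO vehicle. Gain or loss of signal fitted relative to DMSO.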

Measured: AC50

Chain of Nuclear factor NF-kappa-B p105 subunit (Homo sapiens) (P19838 whole entry, looked up): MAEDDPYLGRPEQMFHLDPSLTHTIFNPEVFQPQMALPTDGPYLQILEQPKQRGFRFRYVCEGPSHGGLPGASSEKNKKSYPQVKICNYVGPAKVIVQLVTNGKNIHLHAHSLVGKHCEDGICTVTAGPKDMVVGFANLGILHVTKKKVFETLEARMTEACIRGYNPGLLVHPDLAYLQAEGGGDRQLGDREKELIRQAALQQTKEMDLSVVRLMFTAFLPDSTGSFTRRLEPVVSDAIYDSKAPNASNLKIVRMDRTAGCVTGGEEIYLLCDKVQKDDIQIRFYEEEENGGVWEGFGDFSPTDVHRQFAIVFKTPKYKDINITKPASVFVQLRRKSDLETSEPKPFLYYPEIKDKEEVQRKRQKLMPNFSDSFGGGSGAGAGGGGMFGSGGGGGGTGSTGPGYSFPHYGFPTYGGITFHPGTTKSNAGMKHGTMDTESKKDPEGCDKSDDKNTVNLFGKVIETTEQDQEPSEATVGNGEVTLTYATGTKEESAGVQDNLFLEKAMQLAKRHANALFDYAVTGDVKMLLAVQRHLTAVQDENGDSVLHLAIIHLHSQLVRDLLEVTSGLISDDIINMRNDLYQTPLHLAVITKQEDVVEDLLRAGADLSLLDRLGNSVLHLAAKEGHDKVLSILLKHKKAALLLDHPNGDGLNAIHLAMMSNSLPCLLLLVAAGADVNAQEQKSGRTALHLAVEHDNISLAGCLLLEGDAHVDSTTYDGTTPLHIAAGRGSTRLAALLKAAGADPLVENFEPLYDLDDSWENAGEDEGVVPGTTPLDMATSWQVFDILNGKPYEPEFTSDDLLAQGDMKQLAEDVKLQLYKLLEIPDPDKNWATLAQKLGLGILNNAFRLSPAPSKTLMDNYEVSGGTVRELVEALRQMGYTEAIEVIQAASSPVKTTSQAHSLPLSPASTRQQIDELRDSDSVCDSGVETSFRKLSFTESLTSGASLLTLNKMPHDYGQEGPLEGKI

C1CC2OC2CC1C1CO1 (configuration not stated)
not listed: [19]
inactive: all other assays above

O=S(=O)(O)C(F)(F)C(F)(F)C(F)(F)C(F)(F)F
not listed: [19]
inactive: all other assays above

C[C@]12CCC(=O)C=C1CC[C@@H]1[C@@H]2CC[C@]2(C)C(=O)CC[C@@H]12
active: [3] 9.92 µM | [12] 8.39 µM | [13] 6.54 µM
not listed: [8] | [14] | [19]
inactive: all other assays above

O=C(NC(=O)c1cc(F)c(F)cc1Cl)Nc1cc(F)ccc1N1CCC(C(=O)O)CC1
active: [13] 25 µM
not listed: [14] | [19]
inactive: all other assays above

ClC1=C(Cl)[C@]2(Cl)[C@@H]3[C@@H]4C[C@@H]([C@H]5O[C@@H]45)[C@@H]3[C@@]1(Cl)C2(Cl)Cl
active: [1] 9.92 µM | [4] 0.00506 µM | MYC, MYC (gene 4609) 9.92 µM | [16] 0.0333 µM | [17] 50 µM | [18] 0.00905 µM
not listed: [19]
inactive: all other assays above

CCCCCCCCCc1ccc(O)cc1
active: [18] 63.2 µM
inactive: all other assays above
